The source of these data is the supplement of paper PMC12045047.

Counter-ions that a name gives are not always drawn. Unmarked numbers belong to inactive results.

One assay concerns primary human airway basal cells (HBEC, luciferase-transduced). The assay is described as follows: proliferation (luciferase bioluminescence) Z score relative to plate mean; higher = more proliferation / more cells, active = 1.96 or more. The note with it: donor: 1; 0.5 µM; library: ENZO Libraries; 4 days. As for the experimental part: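 Primary human bronchial epithelial (airway basal) cells from two donors, lentivirally transduced with pHIV-Luc-ZsGreen, were seeded at 2000 cells/well in 384-well plates in FAD medium with ENZO or Prestwick library compounds and cultured for 4 days. Luciferin was then added and bioluminescence was read as a measure of cell number. Relative light units were converted to Z scores against the plate, and the mean of triplicate wells is reported.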
On to `CC(NC(=O)c1ccccc1/N=C/c1c(O)ccc2ccccc12)c1ccccc1` (stereo not given) [Sirtinol], for which the proliferation was -0.129.

For `O=C(CCCN1C(=O)c2cccc3cccc(c23)C1=O)NO` [Nullscript], the proliferation is 0.202.

As for `O=c1cc(N2CCOCC2)oc2c(-c3ccccc3)cccc12`, the proliferation was -0.437.

For `O=C1Nc2ccc([N+](=O)[O-])cc2C1=O` [5-Nitroisatin], the proliferation is 0.112.

Consider `CC(=O)Nc1ccc(C(=O)Nc2ccccc2N)cc1`, for which the proliferation was 0.183.

Turning to `N#C/C(=C\c1ccc(O)c(O)c1)C(N)=O`, the proliferation was -0.0866.

In the case of `C[S+]([O-])c1ccc(-c2nc(-c3ccc(F)cc3)c(-c3ccncc3)[nH]2)cc1` (stereo not given), the proliferation is 0.838.

With `CC[C@H](C)[C@H](N)C(=O)N1CCSC1` [P32/98 hemifumarate salt], the proliferation is -0.342.

Turning to `O=Nc1c(-c2c(O)[nH]c3ccccc23)[nH]c2ccccc12` [Indirubin-3'-monooxime], the proliferation is -0.0926.

Turning to `N#CC(C#N)=C(N)/C(C#N)=C/c1cc(O)c(O)c(O)c1`, the proliferation was -0.239.

For the molecule `CC[C@H](CO)Nc1nc(NCc2ccccc2)c2ncn(C(C)C)c2n1` [Roscovitine], the proliferation was -0.00187.

For the molecule `NC(=O)c1cccnc1` [Nicotinamide], the proliferation was 0.0934.

With `Nc1ncn([C@H]2C[C@H](O)[C@@H](CO)O2)c(=O)n1` [5-Aza-2'-deoxycytidine], the proliferation was -0.383.

For `Cc1cc2ncc(-c3ccccc3)nc2cc1C`, the proliferation was 5.22 (active).

Turning to `Oc1ccc(-c2nc(-c3ccc(F)cc3)c(-c3ccncc3)[nH]2)cc1`, the proliferation was 0.995.

Consider `NC(=O)c1ccncc1` [Isonicotinamide], for which the proliferation is 0.125.

In the case of `Cc1ccc(NC(=O)c2cccc(N(C)C)c2)cc1NC(=O)c1ccc(O)cc1`, the proliferation is 0.389.

`CC(C)CC(=O)N[C@H](C(=O)N[C@H](C(=O)N[C@@H](CC(C)C)[C@@H](O)CC(=O)N[C@@H](C)C(=O)N[C@@H](CC(C)C)[C@@H](O)CC(=O)O)C(C)C)C(C)C` [Pepstatin A]: the proliferation was 0.161.

Turning to `O=c1ncccn1[C@@H]1O[C@H](CO)[C@@H](O)[C@H]1O` [Zebularine], the proliferation was -0.238.

For the molecule `NC(N)=NCCC[C@H](NC(=O)[C@@H]1CCCN1C(=O)[C@H](N)Cc1ccccc1)C(=O)CCl`, the proliferation is 0.533.

The assay is the same for the next values; noted with them: donor: 1; 5 µM; library: ENZO Libraries; 4 days.
As for `CC(NC(=O)c1ccccc1/N=C/c1c(O)ccc2ccccc12)c1ccccc1` (stereo not given) [Sirtinol], the proliferation was -0.361.

As for `O=C(CCCN1C(=O)c2cccc3cccc(c23)C1=O)NO` [Nullscript], the proliferation was -0.00941.

Consider `O=c1cc(N2CCOCC2)oc2c(-c3ccccc3)cccc12`, for which the proliferation is -0.857.

As for `O=C1Nc2ccc([N+](=O)[O-])cc2C1=O` [5-Nitroisatin], the proliferation is -0.27.

As for `CC(=O)Nc1ccc(C(=O)Nc2ccccc2N)cc1`, the proliferation is -0.038.

With `N#C/C(=C\c1ccc(O)c(O)c1)C(N)=O`, the proliferation is -0.0854.

Consider `C[S+]([O-])c1ccc(-c2nc(-c3ccc(F)cc3)c(-c3ccncc3)[nH]2)cc1` (stereo not given), for which the proliferation was 0.0347.

In the case of `CC[C@H](C)[C@H](N)C(=O)N1CCSC1` [P32/98 hemifumarate salt], the proliferation is -0.616.

`O=Nc1c(-c2c(O)[nH]c3ccccc23)[nH]c2ccccc12` [Indirubin-3'-monooxime]: the proliferation was 2.48 (active).

With `N#CC(C#N)=C(N)/C(C#N)=C/c1cc(O)c(O)c(O)c1`, the proliferation is -0.228.

Take `CC[C@H](CO)Nc1nc(NCc2ccccc2)c2ncn(C(C)C)c2n1` [Roscovitine]: the proliferation is -0.592.

As to `NC(=O)c1cccnc1` [Nicotinamide], the proliferation is 0.119.

In the case of `Nc1ncn([C@H]2C[C@H](O)[C@@H](CO)O2)c(=O)n1` [5-Aza-2'-deoxycytidine], the proliferation is -0.302.

`Cc1cc2ncc(-c3ccccc3)nc2cc1C`: the proliferation was 2.1 (active).

`Oc1ccc(-c2nc(-c3ccc(F)cc3)c(-c3ccncc3)[nH]2)cc1`: the proliferation is 0.0853.

Regarding `NC(=O)c1ccncc1` [Isonicotinamide], the proliferation is -0.0123.

As for `Cc1ccc(NC(=O)c2cccc(N(C)C)c2)cc1NC(=O)c1ccc(O)cc1`, the proliferation was 0.18.

As to `CC(C)CC(=O)N[C@H](C(=O)N[C@H](C(=O)N[C@@H](CC(C)C)[C@@H](O)CC(=O)N[C@@H](C)C(=O)N[C@@H](CC(C)C)[C@@H](O)CC(=O)O)C(C)C)C(C)C` [Pepstatin A], the proliferation was 0.196.

Consider `O=c1ncccn1[C@@H]1O[C@H](CO)[C@@H](O)[C@H]1O` [Zebularine], for which the proliferation is 0.0287.

With `NC(N)=NCCC[C@H](NC(=O)[C@@H]1CCCN1C(=O)[C@H](N)Cc1ccccc1)C(=O)CCl`, the proliferation is -0.142.
